PubChem BioAssay AID1347076 (National Center for Advancing Translational Sciences (NCATS), 2019)
Among all 400,000 compounds or so, about 13,000 (3.2%) were called active. Entries that show only a call come without a potency. Not shown: some 18% with an inconclusive outcome. This is one part of a sample in which actives are shown more often than they occur. The call rests on the fitted dose curve; in most records, active means well fitted cell-killing curve with a large enough effect; inconclusive means small, poorly fitted or top-dose-only effect, or effect the other way; inactive means flat fitted curve, though single readings scatter.

Assay: qHTS assay for MDR1-selective chemotherapeutics: Primary screen using the drug-selected MDR subline cells KB-V1; further: nearly all actives have a fitted effect of over 60% in size
Conditions: KB-V1 MDR cells viability, CellTiter-Glo, 72 h; series mostly up to 46.1 µM
In short: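 Compound-treated KB-V1 multidrug-resistant cells, 72 h, 37 degrees C; viability by CellTiter-Glo. Fitted qHTS curves give the values.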
Potency means the concentration at half of the fitted maximal effect.

SMILES	Potency
CC1(C(=O)Nc2cccc(Oc3ccccc3)c2)CCN1Cc1ccccc1Cl (stereo unspecified)	inactive
CCOC(=O)C1C(c2ccc(O)cc2)NC(=O)NC1(O)C(F)(F)F (stereo unspecified)	inactive
CCCCC(O)C1=C[N+](=O)CC=C1 (stereo unspecified)	inactive
CN(c1ccccc1)S(=O)(=O)c1ccc(Cl)c(C(=O)OCC(=O)NCc2ccco2)c1	inactive
Cc1ccc(N2CC(c3nnc(Cc4ccccc4Cl)o3)CC2=O)cc1 (stereo unspecified)	inactive
COc1ccc(NC(=O)N(C)C[C@H]2Oc3ncc(C#C[C@@H](C)O)cc3C(=O)N([C@H](C)CO)C[C@H]2C)cc1	inactive
CCN(CCO)C(=S)Nc1cc(C(=O)OC)ccc1C(=O)OC	inactive
Cc1cc2cc3c(N)[nH]nc3nc2cc1C	7.31 µM (active)
Cc1cc(C)cc(NC(=O)CSCc2cnn(-c3ccccc3)c2-n2cccc2)c1	18.4 µM (active)
O=C(CCn1ccc2cc(S(=O)(=O)N3CCCC3)ccc21)NCc1cccc(Cl)c1	inactive
O=C(CC(O)(C(F)(F)F)C(F)(F)F)Nc1ccc(Cl)c(Cl)c1	3.26 µM (active)
O=C(CC1C(=O)N(c2ccccc2)C(=O)N1CCc1cccs1)Nc1ccc(F)cc1 (stereo unspecified)	inactive
N#Cc1ccc(OC2=NS(=O)(=O)c3ccccc32)cc1	inactive
COc1ccc(C(=O)Oc2cc(/C=N/NS(=O)(=O)c3ccc(C)cc3)ccc2OC)cc1	14.6 µM (active)
Cc1ccc(O)c(CNc2nc3ccccc3n2C)c1	16.4 µM (active)
COC(=O)c1sccc1NC(=O)c1ccc(Cl)cc1	inactive
O=C(CCc1nc(CN2CCN(S(=O)(=O)c3ccc(F)cc3)CC2)no1)N1CCCCC1	inactive
Cc1nc2c(-c3ccccc3)c(C)nn2c(C)c1CCC(=O)NCCc1ccccc1	inactive
O=C(CCn1c(=O)c2ccccc2n(Cc2ccc(Cl)cc2)c1=O)NCc1ccc2c(c1)OCO2	inactive
Cc1ccccc1CN1CCN(C(=O)c2cccc(F)c2)CC1	inactive
Cc1nnc(-c2ccc(Oc3ccc(C)c(C)c3)c([N+](=O)[O-])c2)o1	14.6 µM (active)

SMILES	Potency
CCc1noc(C)c1C(=O)OCC(=O)c1ccc(NC(=O)CC(C)C)cc1	inactive
COc1ccc(C(=O)N2CCCCC2c2cc(C(=O)Nc3ccccc3)no2)cc1 (stereo unspecified)	inactive
CC(C)(C)c1ccc(C(=O)NCCC(=O)NCc2ccco2)cc1	inactive
COCCNc1nc(-n2nc(C)cc2C)nc2sc3c(c12)CCCC3	9.2 µM (active)
COc1ccccc1NC(=O)C1=C(C)Nc2ncnn2C1c1sccc1C (stereo unspecified)	inactive
CCOC(=O)C1CCCN(C(=O)c2ccc(C)c(F)c2)CC1 (stereo unspecified)	inactive
CCc1ccc(NC(=O)Cn2nc(C)c([N+](=O)[O-])c2C)cc1	inactive
O=[N+]([O-])c1ccc(CN2CC(N3CC=CC3)CS2(=O)=O)cc1 (stereo unspecified)	inactive
C=CCNc1scc(-c2ccccc2)[n+]1CC=C	inactive
Cc1nc(NC(=O)CN(C)S(=O)(=O)c2ccc(Cl)cc2)sc1C	14.6 µM (active)
COc1ccc(C(C)C)cc1-c1ccc2nncn2c1	inactive
CCSc1ccccc1C(=O)NCc1ccc(OC)cc1	20.6 µM (active)
O=C(CCc1ccccc1)NCc1ccc2c(c1)CCN2C(=O)c1ccccc1	inactive
CN(C)c1cccc(NC(=O)c2ccc(-c3ccc(F)c(F)c3)c3ccoc23)c1	inactive
CCN1CCN(CCNC(=O)c2ccc3c(c2)NC(=O)/C(=C\c2cccc(Cl)c2)S3)CC1	inactive
CCCNC(=O)c1cc(C2CCCN(C(=O)c3ccc4c(c3)CCO4)C2)on1 (stereo unspecified)	inactive
CCn1c(SCC(=O)Nc2nccs2)nnc1-c1ccco1	inactive
Cc1cc(C(=O)N/N=C\C(Br)=C\c2ccccc2)c(C)o1	inactive
CCCN(CC(=O)Nc1ccccc1OC)C(=O)CCC(=O)c1ccc(F)cc1	10.3 µM (active)
CCCNC(=O)C1(C)CCN(Cc2csc(-c3ccc(Cl)cc3)n2)C1 (stereo unspecified)	inactive
O=C(NCc1ccncc1)NC12CC3CC(CC(C3)C1)C2	inactive

SMILES	Potency
O=C(NNC(=O)c1ccccc1O)c1ccccc1O	0.517 µM (active)
CC1Cc2ccccc2N1C(=O)CSc1nnc(C2CC2)n1C (stereo unspecified)	inactive
CC(C)(C)OC(=O)N1CCC(c2c(C(=O)N3CCN(c4cccc(Cl)c4)CC3)cnn2-c2cccc(Cl)c2)CC1	inactive
O=C(COc1cccnc1[N+](=O)[O-])Nc1ccc(Cl)cc1F	inactive
CC(=O)N1CCCc2cc(S(=O)(=O)N3CCCC(C(=O)NCc4ccc(Cl)cc4)C3)ccc21 (stereo unspecified)	inactive
CCC(C(=O)NC(C)(C)C)n1c(-c2ccccc2)nc2ccccc21 (stereo unspecified)	inactive
CC(=O)NN=C(C)c1ccc(NC(=O)C2CC2)cc1	inactive
C[C@H](NC(=O)[C@@H]1CCCN1C(=O)[C@@H]1CCCN1C(=O)c1ccccc1)c1ccccc1	inactive
COCC(=O)N(C)C[C@H]1Oc2cc(Br)ccc2S(=O)(=O)N([C@H](C)CO)C[C@H]1C	inactive
Cn1c(C(=O)NCCCN2CCCCC2)cc2sccc21	inactive
CCN(CC)C(=O)C1=C(C)N(Cc2ccc(F)cc2)C(=O)C(CC(=O)NCc2cccc3ccccc23)C1 (stereo unspecified)	inactive
C[C@H]1CN([C@@H](C)CO)C(=O)c2cc(C3=CCCCC3)cnc2O[C@@H]1CN(C)C(=O)Cc1ccccc1	inactive
O=C1CCc2cc(S(=O)(=O)Nc3cccc(Oc4ccccc4)c3)ccc2N1	inactive
Nc1ncnc2c1ncn2[C@@H]1O[C@H](C(=O)NS(=O)(=O)c2c(Cl)nc3sccn23)[C@@H](O)[C@H]1O	inactive
N=c1c2c3c(sc2ncn1CCCN1CCOCC1)CCCCC3	8.2 µM (active)
CC[C@H]1CN2CCc3cc(OC)c(OC)cc3[C@@H]2C[C@@H]1C[C@H]1NCCc2cc(OC)c(OC)cc21	5.17 µM (active)
Cc1cc2nc(C)n(CCCNC(=O)Nc3ccccc3)c2cc1C	23.1 µM (active)
COC(=O)c1cnn(-c2ccc(C(=O)Nc3ccc(OC(F)(F)F)cc3)cc2)c1N	inactive
COc1ccc(Cl)cc1NC(=O)CCS(=O)(=O)c1ccc(Br)cc1	inactive
